Measurements reported in PubChem BioAssay (NCI).
This is part of a sample that, as a whole, favours compounds with a hit. Of some 83,000 tested, about 20% had one in any assay.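 Interpretation: 100, growth as untreated; towards 0, rising growth inhibition; 0, no net growth; 0 to -100, cell death. Compounds scoring below 10 were considered active.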 The source made the active and inactive calls.

Columns and labels:
Assay in all cases: NCI-60 one-dose screen, 48 h (100 = growth as untreated, 0 = no growth, -100 = all killed)
Conditions in all cases: 10 µM unless noted
[1] = tested on: HCT-15 colon
[2] = tested on: HT29 colon
[3] = tested on: SNB-75 CNS
[4] = tested on: SNB-19 CNS
[5] = tested on: U251 CNS
[6] = tested on: PC-3 prostate
[7] = tested on: SK-MEL-5 melanoma
[8] = tested on: UACC-62 melanoma
[9] = tested on: LOX IMVI melanoma
[10] = tested on: SK-MEL-28 melanoma
[11] = tested on: SK-MEL-2 melanoma
[12] = tested on: EKVX NSCLC
[13] = tested on: SN12C renal
[14] = tested on: UO-31 renal
[15] = tested on: TK-10 renal
[16] = tested on: ACHN renal
[17] = tested on: CAKI-1 renal
[18] = tested on: A498 renal
[19] = tested on: CCRF-CEM leukemia
[20] = tested on: MOLT-4 leukemia

Measured: growth

CCc1ccc2nc(NC(=O)Cc3csc(NC(=O)c4ccco4)n3)sc2c1
inactive: [1] 95.5% | [2] 86.5% | [3] 47.1% | [4] 64.4% | [5] 67.3% | [6] 66.1% | [7] 81.6% | [8] 65.9% | [9] 85.7% | [10] 90.9% | [11] 67.9% | [12] 81.7% | [13] 79.4% | [14] 60.5% | [15] 82% | [16] 57.2% | [17] 60.1% | [18] 83.9% | [19] 87.2% | [20] 39.9%

Cc1nc2cnc(N)c(C#Cc3cncc(C(=O)Nc4ccc(CN5CCN(C)CC5)c(C(F)(F)F)c4)c3)c2nc1C
active: [1] 2.84% | [2] 7.18% | [3] -5.44% | [8] -19.7% | [9] -88.8% | [10] -26.8% | [11] -33.9% | [12] 7.92% | [13] 9.49% | [14] 2.11% | [15] 4.77% | [16] 0.0511% | [17] -36.4% | [18] -81% | [20] 8.72%
inactive: [4] 48.2% | [5] 42.1% | [6] 29% | [7] 26.6% | [19] 13.7%

O=C(Nc1ccc(F)cc1F)c1cc(F)ccc1O
inactive: [1] 12.4% | [2] 93.4% | [3] 10.6% | [4] 10.7% | [5] 10.6% | [6] 13.5% | [10] 21.9% | [12] 64.2% | [15] 22.9% | [19] 30.4%
active: [7] -59.1% | [8] -0.318% | [9] 9.88% | [11] -20% | [13] -3.45% | [14] -16.1% | [16] 7.4% | [17] 3.45% | [18] -37.5% | [20] 5.84%

O=S(=O)(NCCCNc1cc(-c2c(-c3cccc(O)c3)nc3sccn23)ccn1)c1cccc2ccccc12
active: [3] 4.78%
inactive: [1] 24.4% | [2] 36.1% | [4] 66.5% | [5] 46.2% | [6] 30.4% | [7] 37.3% | [8] 39% | [9] 33% | [10] 67.3% | [11] 59.8% | [12] 50% | [13] 21.1% | [14] 27.6% | [15] 82.7% | [16] 38.9% | [17] 36.1% | [18] 59% | [19] 21.2% | [20] 26.4%

O=C1/C(=C/c2ccccc2[N+](=O)[O-])Oc2ccc(O)c(O)c21
active: [8] -41.1% | [19] 8.79%
inactive: [1] 18.6% | [2] 32.3% | [3] 65.9% | [4] 70.3% | [5] 54.1% | [6] 44.5% | [7] 62% | [9] 14.3% | [10] 22.5% | [11] 43.1% | [12] 63.9% | [13] 31.1% | [14] 28.7% | [15] 80.4% | [16] 17.7% | [17] 15.1% | [18] 65.7% | [20] 18.1%

CCOC(=O)c1sc2ncc(-c3ccc(C)cc3)n2c1C
inactive: [1] 90.1% | [2] 93.1% | [3] 74.7% | [4] 94.5% | [5] 96.2% | [6] 81% | [7] 95.1% | [8] 72.6% | [9] 85.2% | [10] 102% | [11] 101% | [12] 88.4% | [13] 86.6% | [14] 78.2% | [15] 147% | [16] 84% | [17] 88.1% | [18] 104% | [19] 89.5% | [20] 90.1%

CCc1ccc(Oc2c(-c3ccc(OCc4ccc(Cl)cc4)cc3O)n[nH]c2C(F)(F)F)cc1
inactive: [1] 12.8% | [2] 86.1% | [3] 36.6% | [4] 25.4% | [6] 13.9% | [8] 17.9% | [10] 22.9% | [11] 11.4% | [12] 15.7% | [13] 15.3% | [15] 16.1% | [17] 29.6% | [18] 11.2% | [19] 11.7%
active: [5] 9.9% | [7] -14% | [9] 7.09% | [14] -10.4% | [16] 5.7% | [20] -3.23%

COc1ccc(/C=N/Nc2cc(=O)[nH]c3ccc(Cl)cc23)cc1
inactive: [1] 39.5% | [3] 99% | [4] 85.8% | [5] 28.9% | [6] 59.1% | [7] 38.2% | [8] 77.3% | [9] 37.2% | [10] 87.2% | [11] 48.8% | [12] 63.8% | [13] 62.3% | [14] 94.7% | [15] 12.5% | [16] 72.7% | [17] 86.2% | [18] 80.7% | [19] 38.2% | [20] 30.4%
active: [2] 3.92%

Cc1ccc2c(-c3cc(-c4ccccc4)nc(N)c3C#N)cc(=O)oc2c1
inactive: [1] 105% | [2] 90.1% | [3] 100% | [4] 94.1% | [5] 100% | [6] 89.2% | [7] 97% | [8] 90.1% | [9] 91.8% | [10] 105% | [11] 97.1% | [12] 113% | [13] 91.2% | [14] 86.3% | [15] 101% | [16] 99.3% | [17] 100% | [18] 63.6% | [19] 105% | [20] 94.5%

CC(=O)O.CN1[CH-]N(Cc2ccc(C#N)cc2)c2ccccc21.[Ag+]
inactive: [1] 102% | [2] 94.7% | [3] 94.7% | [4] 109% | [5] 97.4% | [6] 91.1% | [7] 41.7% | [8] 112% | [9] 91.8% | [10] 95.3% | [11] 89.8% | [12] 108% | [13] 111% | [14] 97.4% | [15] 103% | [16] 106% | [17] 104% | [18] 99.7% | [19] 24.7% | [20] 90.1%

C/C(=C\C(=O)c1ccc(Cl)cc1)c1ccc(Cl)cc1
inactive: [1] 44.6% | [2] 109% | [3] 92.8% | [4] 99.9% | [5] 100% | [6] 87.8% | [7] 94.1% | [8] 92.8% | [9] 100% | [10] 111% | [11] 98% | [12] 79% | [13] 103% | [14] 59.3% | [15] 74.7% | [16] 98.3% | [17] 87.8% | [18] 104% | [19] 88.4% | [20] 92.6%

CC(=O)CC(c1ccccc1)c1c(C)[nH]c2ccccc12 (stereo not given)
inactive: [1] 97.5% | [2] 103% | [3] 60.3% | [4] 93.2% | [5] 105% | [6] 87.9% | [7] 99.3% | [8] 86.7% | [9] 90.5% | [10] 102% | [11] 105% | [12] 85.9% | [13] 94% | [14] 72.6% | [15] 117% | [16] 92.8% | [17] 77.8% | [18] 88.1% | [19] 101% | [20] 95%

Cc1ccc(/C=N\NC(=O)c2[nH]c3ccc(F)cc3c2-c2ccccc2)cc1
inactive: [1] 24.1% | [3] 13.7% | [4] 45.9% | [5] 12.4% | [6] 15% | [8] 44.9% | [9] 26.5% | [10] 71.5% | [11] 23.2% | [12] 38% | [13] 41.5% | [14] 32.1% | [15] 72.5% | [16] 38.5% | [18] 19% | [19] 18.4% | [20] 28.2%
active: [2] 2.07% | [7] -17.1% | [17] 1.21%

CCN1C(=O)N(CC)C2Nn3c(s/c(=C4\C(=O)N(CCC(C)C)c5ccccc54)c3=O)=NC21 (stereo not given)
inactive: [1] 47% | [2] 112% | [3] 59.2% | [4] 88.6% | [5] 87.7% | [6] 63.2% | [7] 89.5% | [8] 67.1% | [9] 91.7% | [10] 78.6% | [11] 87.7% | [12] 67.1% | [13] 89.3% | [14] 54.3% | [15] 38.3% | [16] 67.6% | [17] 51.3% | [18] 72.9% | [19] 57.1% | [20] 85.5%

CCc1ccccc1-n1c(N)c(C#N)c(-c2ccc(Cl)cc2)c(C#N)c1=O
active: [19] -18.3%
inactive: [1] 108% | [2] 102% | [3] 90.5% | [4] 111% | [5] 119% | [6] 80.6% | [7] 106% | [8] 98.6% | [9] 100% | [10] 113% | [11] 117% | [12] 97.7% | [13] 106% | [14] 76.9% | [15] 157% | [16] 107% | [17] 103% | [18] 127% | [20] 105%
